Data published in PubChem BioAssay AID1893 (NMMLSC, 2009).
The whole screen tested about 5,900 compounds, of which about 120 (2%) were called active. Cut-off read from the data, not from the text of the source: active = percent response mostly above about 71% (no sharp cut-off); inactive = mostly below about 38%. The list is a sample of the results.

test system: MEKK2 (MAP3K2) mutant PB1 domain binding MEK5, human; assay: mutant MEKK2 PB1-MEK5 binding signal retest – biochemical, single concentration, multiplex bead flow cytometry, confirmation (AID 1893); conditions: Alexa488-MEK5 binding to MEKK2 mutant, at 10 µM, hits give high values;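 note: higher means compound restores mutant binding toward wildtype level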

Percent response, inactive:
COc1cccc(OCC(=O)NNC(=O)c2cnccn2)c1 -1%
CCOC(=O)Cc1csc(NC(=O)CSc2nc(C)cc(=O)[nH]2)n1 -5%
O=C1NCC(=O)N(Cc2ccccc2)/C1=C/c1ccccc1 -16%
CN(C)c1ccc(/C=C2\NC(=S)N(Cc3ccccc3)C2=O)cc1 -10%
COc1cccc(/C=N\NC(=O)C2=NNC(=O)C2C)c1O (stereo not drawn) 1%
O=C(NCCCN1CCCCCC1)C1CC(=O)N(C2CCCC2)C1 (stereo not drawn) -29%
COC(=O)c1c(NC(=O)COc2ccc(Cl)cc2Cl)sc2c1CC(C)(C)NC2(C)C 36%
CCc1ccc(-c2nn(-c3ccccc3)cc2CSC(=N)N)cc1 68%
Cn1c(SCc2nc3ccccc3s2)nnc1-c1ccc2c(c1)OCO2 0%
COc1cc(CC(=O)N/N=C/c2ccccc2)c([N+](=O)[O-])cc1OC 4%
O=C(CCCO)N/N=C/c1cc(Br)ccc1O -1%
O=C(O)/C(=C/c1cccnc1)NC(=O)c1ccccc1 1%
CC(=O)N1CCN(S(=O)(=O)c2ccc(C)c([N+](=O)[O-])c2)C1C(C)C (stereo not drawn) -1%
CC(=O)Nc1ccc(N2CCOCC2)c(C(=O)Nc2cccc(C)c2)c1 3%
Cc1ccccc1-c1ccc(Nc2ccc(C(=O)N3CCOCC3)cc2)nn1 4%
Cc1ccc2c(c1)C1CN(C)CCC1N2S(=O)(=O)c1ccc(Oc2ccc([N+](=O)[O-])cc2)cc1 (stereo not drawn) 61%
COc1cc2c(cc1OC)CN(C(=O)c1ccc(S(=O)(=O)N3CCCCCC3)cc1)CC2 -1%
CCO[C@H]1OC(C(=O)N2CCOCC2)=C[C@@H](c2ccc3c(c2)OCO3)[C@@H]1CCCO 4%
O=C(CN1C(=O)c2cccnc2Oc2ccc(Cl)cc21)Nc1ccc(F)cc1 1%
COc1cc(NC(=S)NCc2ccco2)c(OC)cc1Cl 3%
Cc1nc2cc(S(=O)(=O)C(F)(F)F)ccc2s1 -1%
CCNC(=O)CSc1nc(-c2ccccc2)cs1 -1%
CC(C)CC(=O)NC(=S)Nc1cc(C(=O)O)ccc1Cl -1%
CCOc1ccc(S(=O)(=O)NCCCn2ccnc2)cc1NC(C)=O -6%
Clc1ccc(-c2nnc(SCc3nc4ccccc4s3)o2)cc1 -4%
Cc1c(-c2ccccc2)cn2c1-c1ccc(C)n1CC2 0%
CCCN(CCC)c1nc2c(C)cccn2c(=O)c1/C=C1/SC(=S)N(Cc2ccco2)C1=O -17%
O=C(O)c1cccnc1NC1CCCC1 13%
CCCc1nnc(SCC(=O)N2C(C)CCCC2C)n1CC (stereo not drawn) 10%
C/C=C/c1ccc(OCCCCN2CCC(C)CC2)c(OC)c1 4%
CNC(C)C#Cc1ccc2sc3cc(OC)c(OC)cc3c(=O)c2c1 (stereo not drawn) 16%
Cc1cc(C(=O)OCC(=O)N2c3ccccc3NC(=O)C2(C)C)c(C)n1-c1ccccc1 1%
Cc1ccc(NC(=O)COc2ccc(-n3ccnc3)cc2)cc1Cl 21%
Cc1ccc(C(=O)NC(=S)Nc2ccc3[nH]c(=O)[nH]c3c2)cc1C 4%
O=C1Nc2ccc(Br)cc2/C1=N/N=C/C1=C(N2CCOCC2)C(=C\c2ccccc2)/CC1 -20%
C#CCOCCOCCOCCNc1nc(N2CCN(C(=O)[C@H](CCCCN)n3cc([C@@H](N)C(C)CC)nn3)CC2)nc(N2CCN(C(=O)[C@H](Cc3ccc(O)cc3)n3cc([C@@H](N)C(C)CC)nn3)CC2)n1 (stereo partly drawn) 52%
COc1ccc(S(=O)(=O)Nc2ccc3oc(C)c(C(C)=O)c3c2)cc1 -3%
O=C(Cc1cccs1)N/N=C/c1ccc(OCc2ccccc2)cc1 3%
N#C/C(=C\C1=C(N2CCOCC2)C(=C\c2ccccc2)/CC1)C(=O)Nc1ccccc1F -38%
Cc1cc(C)nc(-n2ncc3c2CC(c2ccc(C(C)C)cc2)CC3=O)n1 (stereo not drawn) 0%
Cc1ccc(Nc2nc(CSc3nnc(-c4ccncc4)n3-c3ccccc3C)cs2)cc1 1%
COc1ccc(N2CCN(Cc3nnc(-c4ccccc4)o3)CC2)cc1 -5%
Cc1nc(N=C(N)N)nc2c(C)cccc12 10%
Cn1c(=NC(=O)CSCC(=O)N2CCOCC2)sc2ccccc21 -15%
Cc1cc(C)c(NC(=O)C[N+](C)(C)CC(O)COc2cccc3ccccc23)c(C)c1 (stereo not drawn) 35%
CCCCn1c(SCC(=O)NCCc2ccc(OC)c(OC)c2)nc2c1c(=O)n(C)c(=O)n2C 0%
CCOc1cc(C(=O)OCC(=O)Nc2cccc(C)c2)ccc1OCC(=O)N1CCOCC1 0%
COc1ccccc1N1CCN(CCCCOc2ccc(F)cc2)CC1 0%
Cc1ccc(S(=O)(=O)NC(=O)N2CCCC(C)(C)C2)cc1 -1%
O=C(O)c1cc(Cl)c(Cl)cc1C(=O)Nc1cccc2ncccc12 -2%
COc1ccc(-c2[nH]ncc2CN(C)Cc2c(C)n[nH]c2C)c(OC)c1 11%
CCN1CCN(c2nc(Nc3cc(OC)ccc3OC)nc(Nc3cc(OC)ccc3OC)n2)CC1 25%
C=CCn1c(=S)sc2c(=O)[nH]c(C)nc21 1%
O=C(NC1CCN(Cc2ccccc2)CC1)c1cc(Br)c(Br)[nH]1 18%
CC(=O)Nc1ccc(-c2nc3ccccc3o2)cc1 -2%
Cc1c(C#N)c2ncn(CC#N)c(=O)c2n1-c1ccccc1 -7%
O=C(NCC1CCCCC1)c1cc(S(=O)(=O)N2CCCCC2)ccc1N1CCOCC1 -16%
COc1cc(/C=C2\SC(=S)N(Nc3ncc(C(F)(F)F)cc3Cl)C2=O)cc(OC)c1OC -10%
COc1ccccc1OCCNCC(O)COc1cccc2[nH]c3ccccc3c12 (stereo not drawn) 34%
Cc1cccc(CSc2nnc(C)c(=O)n2N)c1 -2%
O=C(O)CCCC(=O)Nc1ccc(Oc2cccc(C(F)(F)F)c2)nc1 4%
CCc1ccc2nc(Nc3ncc(C(C)=O)c(C)n3)nc(C)c2c1 0%
Cc1cccc(-c2ncc(CN3CCC(CO)(CCCc4ccccc4)CC3)cn2)c1 9%
CN(C)CCCN(C(=O)COc1ccccc1)c1nc2c(Cl)cccc2s1 18%
O=C(NCc1ccccc1Cl)NC(=O)c1csc([N+](=O)[O-])c1 1%
O=C(CSc1ccc(-c2ccc(F)cc2)nn1)Nc1ccc2c(c1)OCCO2 4%
Cc1[nH]c2ccc(S(N)(=O)=O)cc2c1C -1%
CN(C)CCCNC(=S)N1CCN(c2nc(-c3ccccc3)cs2)CC1 14%
O=C(NCCN1CCOCC1)[C@H](Cc1ccccc1)N1C(=O)c2ccccc2C1=O 2%
CCC(C)OC(=O)C(C)Oc1ccc(-c2ccccc2)cc1 (stereo not drawn) 10%
CC1CN(C(=O)c2ccccc2NS(=O)(=O)c2cccc([N+](=O)[O-])c2)CC(C)O1 (stereo not drawn) 0%
COC(=O)CCc1sc(Nc2ccc(Br)cc2)nc1-c1ccc(OC)cc1 9%
O=C(NC1CCN(Cc2ccccc2)CC1)c1ccc(Oc2cc(Cl)cc(Cl)c2)o1 10%
CCOC(=O)CN(C)S(=O)(=O)c1ccc(-c2cc(C(=O)OC)sc2C(F)(F)F)cc1 -3%
CCN(CC)CCC(c1ccc2c(c1)OCO2)c1c(OC)cc(OC)c2c(-c3ccccc3)cc(=O)oc12 (stereo not drawn) 28%
CCCCOC(=O)c1ccc(N2C(=O)CC(N3CCN(C/C=C/c4ccccc4)CC3)C2=O)cc1 (stereo not drawn) 12%
Cc1ccc(S(=O)(=O)/N=S(\C)C(C)C)cc1 (stereo not drawn) -3%
COC(=O)c1nc2n(n1)C(c1ccc([N+](=O)[O-])cc1)C(C(=O)Nc1ccc(Cl)cc1)=C(C)N2 (stereo not drawn) 2%
O=C(O)C1CCN(c2ccc([N+](=O)[O-])cc2[N+](=O)[O-])CC1 6%
Cc1ccccc1C(=O)NNC(=O)CN1C(=O)c2ccccc2C1=O -10%
COc1cc(-c2nc(-c3ccncc3)no2)cc(OC)c1OC 6%
O=C(Nc1ccn(Cc2ccccc2)n1)c1cccc(F)c1 -3%
CCOc1nnc(C)c2c(C)n(-c3cccc(Cl)c3)nc12 -10%
Cn1ccc(=Nc2ccc(NC(=O)c3ccc(N=c4ccn(C)c5ccc([N+](=O)[O-])cc45)cc3)cc2)cc1 28%
C=C(C)C1CC=C(C)/C(=N\NC(=O)CNc2ccccc2OC)C1 (stereo not drawn) 10%
COCC(C)NC(=O)COc1nncc2ccccc12 (stereo not drawn) -7%
Cc1cccc(OCC(O)CN2CCN(CCN3C(=O)c4cccc5cccc(c45)C3=O)CC2)c1C (stereo not drawn) 3%
Cc1cccc(CN2CCC(CNC(=O)Nc3ccc(F)c(Cl)c3)CC2)c1 8%
CN1C(=O)/C(=C\c2ccc(-c3ccccc3)o2)SC1=S -31%
C=CCN(CC=C)S(=O)(=O)c1ccc(C(=O)Nc2sc3c(c2C(N)=O)CCCCC3)cc1 1%
Cc1no[n+]([O-])c1COc1ccccc1/C=C1\NC(=S)NC1=O -5%
c1ccc2c(c1)C(=NC1CCCCC1)NC2=NC1CCCCC1 18%
COc1cccc(OC)c1C(=O)Nc1ccc(Cc2ccncc2)cc1 -2%
